Among the data in ChEMBL document CHEMBL1157539, “Thousands of chemical starting points for antimalarial lead identification” (Nature, 2010) are Inhibition values, retold here.

Type in all cases: functional
The subject of assay [1] is Plasmodium falciparum. The experiment in a line: GSK_TCMDC: Inhibition of Plasmodium falciparum 3D7 in whole red blood cells, using parasite LDH activity as an index of growth. Test compounds present at 2uM.
Assay [2] relates to Plasmodium falciparum. The experiment in a line: GSK_TCMDC: Inhibition of Plasmodium falciparum Dd2 in whole red blood cells, using parasite LDH activity as an index of growth. Test compounds present at 2uM.
Assay [3] relates to HepG2. The assay is described as follows: GSK_TCMDC: Percent inhibition of human HepG2 cell line. Test compounds present at 10uM.

For orientation: Inhibition means the change of the read-out against control, counted positive when it falls. Lower therefore signals little suppression. Turning to `N=C(N)NCCCCN(Cc1ccccc1)c1ccccc1`, the results for the Inhibition in assay [1], in assay [2] and in assay [3] were 100%, 98% and 0%, respectively.
The matching figures for `Cc1cccc2nc(-c3cccc(-c4cccc(C(=O)NCCc5cn(C)cn5)c4)c3)[nH]c12`: 100%, 78% and 12%.
The like results for `O=C(NCCCN1CCN(c2cccc(Cl)c2)CC1)c1ccc(-c2nc3cc(Cl)c(Cl)cc3[nH]2)cc1` were, in that order, 98%, 95% and 3%.
Consider `O=C(C1CCCC1)N1CCOC(CCN2CCC(c3ccccc3)CC2)(c2ccc(Cl)c(Cl)c2)C1` (stereo not given), for which the Inhibition in assay [1] is 88%; in assay [2], 77%; in assay [3] it was 16%.
The like results for `Cc1nc2nc(N)nc(N)c2c(C)c1Cc1ccc(C#N)cc1.Cl` were, in that order, 96%, 4% and 69%.
For `O=C(Nc1cccc(C(F)(F)F)c1)N1CCOC(CCN2CCC(c3ccccc3)CC2)(c2ccc(Cl)c(Cl)c2)C1` (stereo not given), the Inhibition amounted to 87% in assay [1], 69% in assay [2] and 15% in assay [3].
For the compound `C=C(C)C1CC=C(CN2CCC(N3CCc4cc(NC(=O)c5cc(C)on5)ccc43)C2)CC1` (stereo not given), the figures for the Inhibition in assay [1], in assay [2] and in assay [3] were 90%, 95% and 26%, respectively.
The like results for `O=[N+]([O-])c1ccc(/C=N/O)nc1` were, in that order, 80%, 98% and 80%.
The like results for `O=C(O)C(F)(F)F.c1ccc(CN2CCC(NCc3ccccc3-c3ccc(CNC4CCCC4)cc3)CC2)cc1` were, in that order, 100%, 33% and 38%.
In the case of `CCN(CC)CCc1ccc2c(=O)cc(CCc3cccc(F)c3F)n(CC(=O)N(C)Cc3ccc(-c4ccc(C(F)(F)F)cc4)cc3)c2c1.O=C(O)C(O)C(O)C(=O)O`, the values for the Inhibition in assay [1], in assay [2] and in assay [3] were 97%, 45% and 98%, respectively.
The matching figures for `Nc1nc(N)c2cc(C(F)(F)F)ccc2n1`: 80%, 1% and 8%.
The like results for `O=C(O)C(F)(F)F.O=[N+]([O-])c1cccc(CNCC2CCN(Cc3ccc(Cl)c(Cl)c3)CC2)c1` were, in that order, 100%, 41% and 9%.
The like results for `Cc1cc(N[C@@H](Cc2ccccc2)C(=O)NCc2cccc(F)c2)nc(NCCCOC(C)C)n1.O=C(O)C(F)(F)F` were, in that order, 100%, 94% and 10%.
Take `CN1CCN(c2cccc(Nc3nccc(NCC(O)c4ccccc4)n3)c2)CC1` (stereo not given): the figures for the Inhibition in assay [1], in assay [2] and in assay [3] were 100%, 4% and 30%, respectively.
The matching figures for `O=C(N[C@@H](CC1CCCCC1)C(=O)NC1CCCCC1)c1ccc(O)c(-c2cccc(C(F)(F)F)c2)c1`: 100%, 95% and 0%.
The like results for `COc1ccc(-c2ccc(NC(=O)c3ccc(C#N)cc3)cc2)cc1CNC(C)C.O=C(O)C(F)(F)F` were, in that order, 100%, 38% and 19%.
The like results for `Cc1nccn1CCNC(=O)CN1CCC2(CCC1=O)CC(=O)c1ccccc1O2` (stereo not given) were, in that order, 98%, 4% and 0%.
For the compound `CCOc1ccc2[nH]c(C)cc(=NN=Cc3ccccc3F)c2c1`, the Inhibition in assay [1] is 100%; in assay [2], 99%; in assay [3] it was 0%.
The like results for `CC(C)CCN(Cc1cncn1Cc1cccc(C(F)(F)F)c1)C(=O)c1cncc(-c2ccccc2)c1` were, in that order, 100%, 4% and 15%.
The like results for `Cc1cc(OCCCN2CCC(NS(=O)(=O)c3cc(Br)c(Cl)s3)CC2)c2ccccc2n1` were, in that order, 95%, 39% and 5%.
The matching figures for `O=C(O)C(F)(F)F.OCCN1CCN(Cc2cccc(-c3ccc(-c4nc5cc(C(F)(F)F)ccc5[nH]4)cc3)c2)CC1`: 100%, 85% and 19%.
On to `CCCCCn1c(Sc2ccc(C#N)c([N+](=O)[O-])c2)nnc1-c1cccs1`, for which the figures for the Inhibition in assay [1], in assay [2] and in assay [3] were 91%, 38% and 19%, respectively.
The like results for `CCCCCc1cc(OC(=O)CCCN(CC)CC)c2c(c1)OC(C)(C)C=C2C1=CCN(Cc2ccc3ccccc3c2)CC1` were, in that order, 100%, 92% and 94%.
The like results for `CC(C)(C)C1CCC(C(=O)c2ccc3ccccc3c2O)CC1` (stereo not given) were, in that order, 83%, 63% and 0%.
The matching figures for `CCCCCCn1c(Sc2ccc(C#N)c([N+](=O)[O-])c2)nnc1-c1cccc(Cl)c1`: 96%, 90% and 17%.
For `CN(CCCNC(=S)NC12CC3CC(CC(C3)C1)C2)CCCNc1ccnc2cc(Cl)ccc12`, the Inhibition was 100% in assay [1], 98% in assay [2] and 73% in assay [3].
Take `COc1ccc(CN(C)C(=O)CCNS(=O)(=O)c2ccc3c(c2)OCCCO3)cc1F`: the Inhibition is listed as 96% in assay [1], 94% in assay [2] and 9% in assay [3].
The like results for `Cc1nc2ccc(NC(=O)Nc3ccnc4ccc(C(F)(F)F)cc34)cc2o1` were, in that order, 89%, 24% and 20%.
In the case of `Cc1nc(-c2nc(NCc3ccncc3)ncc2-c2ccsc2)sc1C`, the figures for the Inhibition in assay [1], in assay [2] and in assay [3] were 91%, 83% and 8%, respectively.
On to `O=C(O)C(F)(F)F.c1ccc(CN2CCC(NCc3ccccc3-c3cccc(CNC4CCCC4)c3)CC2)cc1`, for which the Inhibition in assay [1] came out at 100%; in assay [2], 59%; in assay [3] it was 35%.
